A selection: hits, their analogues and other compounds. The true share with any hit is near 12%.
G9a block = qHTS Assay for Inhibitors of Histone Lysine Methyltransferase G9a. G9a H3K9 monomethylation, AlphaScreen, 2 h. Potency, µM (titrated, usually from 102 µM), for the others: at the highest dose activity, negative = inhibition, most hits filed as inhibitors. 8.8% of 350,000 active; further: on the % scale 0 is the no-effect control and ±100 the full control effect; nearly all actives have a fitted effect of over 75% in size
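Methyltransferase reactions run at room temperature for 2 h (20 nM enzyme, 500 nM biotin-H3K9 peptide, 20 uM SAM) after a 15 min compound preincubation; product detected by AlphaScreen beads and anti-H3K9me1 antibody.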
JMJD2A Tudor inh = qHTS Assay for Inhibitors of JMJD2A-Tudor Domain; Lysine-specific demethylase 4A (Homo sapiens), O75164; AlphaScreen JMJD2A-Tudor / H3K4me3 peptide binding; Potency, µM (titrated, usually from 114 µM), inactives show at the top dose activity change, negative = inhibition, actives largely listed as inhibitors; 4.4% of 390,000 active; further: on the % scale 0 is the no-effect control and ±100 the full control effect; nearly all actives have a fitted effect of over 50% in size
Target sequence (O75164 whole entry, looked up, the tested form may be a part): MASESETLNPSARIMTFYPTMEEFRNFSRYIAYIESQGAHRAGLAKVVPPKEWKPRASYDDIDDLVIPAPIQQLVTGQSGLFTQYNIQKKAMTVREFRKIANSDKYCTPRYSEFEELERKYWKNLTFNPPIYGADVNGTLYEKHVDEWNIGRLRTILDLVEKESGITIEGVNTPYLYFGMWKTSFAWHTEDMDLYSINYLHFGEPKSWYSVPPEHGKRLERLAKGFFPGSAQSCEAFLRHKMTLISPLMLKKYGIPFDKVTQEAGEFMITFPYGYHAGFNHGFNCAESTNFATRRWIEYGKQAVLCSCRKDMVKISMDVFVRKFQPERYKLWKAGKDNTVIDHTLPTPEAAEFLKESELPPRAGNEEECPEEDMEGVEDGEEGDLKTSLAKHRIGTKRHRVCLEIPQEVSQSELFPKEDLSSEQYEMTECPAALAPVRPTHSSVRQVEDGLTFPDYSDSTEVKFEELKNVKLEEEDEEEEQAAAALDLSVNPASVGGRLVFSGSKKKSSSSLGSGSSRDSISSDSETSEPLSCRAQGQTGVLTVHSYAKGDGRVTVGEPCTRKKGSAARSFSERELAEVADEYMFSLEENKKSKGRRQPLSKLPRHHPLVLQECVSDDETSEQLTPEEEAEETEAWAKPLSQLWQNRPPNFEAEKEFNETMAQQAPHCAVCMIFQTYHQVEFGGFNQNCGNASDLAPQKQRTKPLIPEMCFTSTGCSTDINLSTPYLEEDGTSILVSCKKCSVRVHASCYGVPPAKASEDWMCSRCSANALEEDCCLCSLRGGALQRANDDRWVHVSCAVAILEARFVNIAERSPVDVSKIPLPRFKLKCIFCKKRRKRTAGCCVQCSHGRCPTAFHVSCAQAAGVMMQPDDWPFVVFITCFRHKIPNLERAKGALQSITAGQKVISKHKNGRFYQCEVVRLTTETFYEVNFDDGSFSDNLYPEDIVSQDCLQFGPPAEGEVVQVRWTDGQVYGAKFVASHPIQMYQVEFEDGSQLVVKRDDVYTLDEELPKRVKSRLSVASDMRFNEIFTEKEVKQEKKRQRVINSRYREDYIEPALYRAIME
BAZ2B inh = qHTS Assay for Inhibitors of BAZ2B; AlphaScreen BAZ2B-H3K14Ac peptide displacement; Bromodomain adjacent to zinc finger domain protein 2B (Homo sapiens), Q9UIF8; Potency, µM (doses to about 114 µM), without a hit: at the top dose activity change, negative = inhibition, most hits filed as inhibitors; 4.4% of 360,000 active; further: on the % scale 0 is the no-effect control and ±100 the full control effect; nearly all actives have a fitted effect of over 60% in size
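Multi-concentration screen (max 110 uM) measuring displacement of acetylated histone H3 peptide from BAZ2B by AlphaScreen, using 50 nM protein, 50 nM peptide and 10 ug/mL streptavidin donor plus Ni-chelate acceptor beads.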
Sfp PPTase inh = qHTS Assay for Inhibitors of Bacillus subtilis Sfp phosphopantetheinyl transferase (PPTase) | 4'-phosphopantetheinyl transferase ffp (Bacillus subtilis), Q9F4F7 | Biochemical Sfp PPTase activity, qHTS | Potency, µM, for the others: largest response in the series, negative = inhibition, actives largely listed as inhibitors | 3.5% of 310,000 active | AID 1490, 2009;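 further: the enzyme is Sfp with the accession as filed and its product quenches rhodamine fluorescence; 0% = enzyme reaction without inhibitor and -100% = no enzyme wells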
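Step 1, compound plus 15 nM Sfp-PPTase, 15 min, room temperature. Step 2, add rhodamine-CoA (5 uM) and BHQ-2-YbbR (12.5 uM). Step 3, read 525/598 nm fluorescence at 0 and 30 min.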
HP1b chromo inh = HTS for Inhibitors of HP1-beta Chromodomain Interactions with Methylated Histone Tails; 0.56% of 390,000 active; AID 540317, 2011; AlphaScreen HP1-beta / biotin-H3K9me3 peptide binding; Potency, µM (highest dose often 114 µM), for the others: at the highest dose activity change, negative = inhibition, most hits filed as inhibitors; Chromobox protein homolog 1 (Homo sapiens), P83916; further: nearly all actives have a fitted effect of over 70% in size
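HP1-beta protein (50 nM final) preincubated 30 min at room temperature with biotinylated H3(1-18)K9me3 peptide (50 nM) in PBS pH 7.4, 0.01% Tween-20, then compound added for 30 min. AlphaScreen streptavidin donor/nickel chelate acceptor beads (10 ug/mL final), 30 min dark, luminescence read.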
L3MBTL1 block = qHTS Assay for the Inhibitors of L3MBTL1. AlphaScreen L3MBTL1–H3K9me1 peptide binding. Potency, µM (doses to about 57.1 µM), for the others: at the highest dose activity, negative = inhibition, hits mostly inhibitors. 0.66% of 230,000 active; further: on the % scale 0 is the no-effect control and ±100 the full control effect; nearly all actives have a fitted effect of over 60% in size
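First, the protein-peptide complex forms for 30 min at room temperature (L3MBTL1 50 nM, biotinylated H3K9me1 peptide 75 nM). Next, compounds are pin-transferred and incubated 30 min. Finally, AlphaScreen beads are added and read after 30 min.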
* hit, by the source's call; [ ] = remark or other dose. The call rests on the fitted dose curve; in most records, active means well fitted curve in the direction sought with a large enough effect; inconclusive means small, poorly fitted or top-dose-only effect, or another doubt; inactive means no such curve, though single readings can be large; an effect the other way counts as inactive or inconclusive. Potency means the concentration at half of the fitted maximal effect.

Screening Cc1cccc(N2CN(S(=O)(=O)c3cccc([N+](=O)[O-])c3)c3nc4ccccc4nc32)c1 returned JMJD2A Tudor inh -26%, HP1b chromo inh 0% and L3MBTL1 block 1%.
Screening CCOc1ccc2cc(C#N)c(SCC(=O)OCc3ccccc3)nc2c1 returned JMJD2A Tudor inh 23% and HP1b chromo inh 43%.
`CCN(CC)c1ccc(C=Nc2ccccc2)c(O)c1` gave G9a block inconclusive, JMJD2A Tudor inh -35%, BAZ2B inh -38%, Sfp PPTase inh -29%, HP1b chromo inh inconclusive and L3MBTL1 block -4%.
`COCOc1ccc(OC)cc1C(=O)/C=C/c1ccc(OC)c(Br)c1` gave Sfp PPTase inh -4%.
O=C(C1=C(O)C(=O)N(CC2CCCO2)C1c1cccc(O)c1)c1ccco1 (stereo not drawn) was read as G9a block 45µM*, JMJD2A Tudor inh -3%, BAZ2B inh -1%, Sfp PPTase inh 4% and HP1b chromo inh 16%.
COc1ccc(NC(=O)c2c(NCc3cccs3)sc3c2CCCCC3)c(OC)c1 was read as G9a block 8.9µM*, JMJD2A Tudor inh 45µM*, BAZ2B inh inconclusive and HP1b chromo inh inconclusive.
`Cc1cc(N2C(=O)C(O)=C(C(=O)c3cc4ccccc4o3)C2c2ccc(Br)cc2)no1` (stereo not drawn) gave G9a block 1.6µM*, JMJD2A Tudor inh inconclusive, BAZ2B inh inconclusive, Sfp PPTase inh -4% and HP1b chromo inh -3%.
For CC1(C)CC(=O)c2c(oc3cc4c(cc23)OCO4)C1 the results were Sfp PPTase inh 17%.
Screening Cc1ccc(NC(=O)Cn2nc3c(cc2=O)CCCC3)cc1Cl returned G9a block 5%[59 µM], JMJD2A Tudor inh -15%, BAZ2B inh -1% and HP1b chromo inh 20%[57 µM].
For CCCCN(CCCNC(=O)CN1N=C(c2ccc(C)cc2)CCC1=O)c1ccccc1 the results were G9a block 14µM*, JMJD2A Tudor inh 40µM*, BAZ2B inh 20µM* and HP1b chromo inh inconclusive.
For N#C/C(=C\c1cccnc1)C(=O)Nc1cccc2ccccc12 the results were G9a block 50µM*, JMJD2A Tudor inh -26%, BAZ2B inh 3%, Sfp PPTase inh inconclusive, HP1b chromo inh 3% and L3MBTL1 block 3%.
Clc1cccc(OCCCCCN2CCOCC2)c1 was read as JMJD2A Tudor inh -13%, BAZ2B inh 4%, Sfp PPTase inh -6%, HP1b chromo inh 12% and L3MBTL1 block 5%.
Screening O=C(O)CCCC(=O)Nc1ccccc1C(=O)O returned G9a block -12%[2.33 µM], JMJD2A Tudor inh inconclusive, BAZ2B inh -4%, Sfp PPTase inh 6%, HP1b chromo inh 18% and L3MBTL1 block 6%.
Screening O=c1cc2nc(-c3ccccc3)nc(SCc3cccc(Br)c3)n2[nH]1 returned G9a block 24%[59 µM], JMJD2A Tudor inh -18%, BAZ2B inh -26% and HP1b chromo inh 29%.
CCC(=O)N1CCc2cc(S(=O)(=O)N3CCN(c4ccccc4F)CC3)ccc21 was read as G9a block -17%[59 µM], JMJD2A Tudor inh -9%, BAZ2B inh 0% and HP1b chromo inh 21%.
`O=C(N/N=C/c1cc(Cl)cc(Cl)c1O)c1ccncc1` gave G9a block -4%, JMJD2A Tudor inh 22µM*, BAZ2B inh 10µM*, Sfp PPTase inh 15%, HP1b chromo inh 49% and L3MBTL1 block 28µM*.
`COc1ccc(OC)c(CNS(=O)(=O)c2ccc3[nH]c4c(c3c2)CCCCC4)c1` gave G9a block 13µM*, JMJD2A Tudor inh 35µM*, BAZ2B inh inconclusive and HP1b chromo inh inconclusive.
`CCN1CCN(c2cc(C)c3cc(NC(=S)N4CCCCC4)ccc3n2)CC1` gave G9a block 45µM*, JMJD2A Tudor inh -35%, BAZ2B inh -32%, Sfp PPTase inh -10% and HP1b chromo inh -13%.
`CNC(=O)/C(C#N)=C/c1cn(CC(=O)OC)c2ccccc12` gave G9a block 4%, JMJD2A Tudor inh -16%, BAZ2B inh -24%, Sfp PPTase inh 23%, HP1b chromo inh 23% and L3MBTL1 block -3%.
For CCN1CCCC1Cn1cnc2c([nH]c3cccc(Cl)c32)c1=O (stereo not drawn) the results were G9a block 32µM*, JMJD2A Tudor inh -13%, BAZ2B inh -22%, Sfp PPTase inh -6%, HP1b chromo inh 16% and L3MBTL1 block -4%.
COc1cccc(C2C(C(=O)c3cc4ccccc4o3)=C(O)C(=O)N2CCN(C)C)c1OC (stereo not drawn) was read as JMJD2A Tudor inh 17%[11.4 µM] and HP1b chromo inh 37%.
Screening O=C(O)[C@@H]1[C@H]2C[C@H]3c4[nH]c5ccccc5c4CCN3C[C@@H]2CC[C@@H]1O returned G9a block inconclusive, JMJD2A Tudor inh 56µM*, BAZ2B inh inconclusive, HP1b chromo inh -36% and L3MBTL1 block -5%.
CCn1c(C)nc2cc(C(=O)NNC(=O)Nc3ccc(Cl)cc3)ccc21 was read as G9a block inconclusive, JMJD2A Tudor inh -13%, BAZ2B inh inconclusive, Sfp PPTase inh 17%, HP1b chromo inh 35% and L3MBTL1 block 5%.
`O=C(N/N=C/c1cc([N+](=O)[O-])ccc1O)C1C2CCCCC21` (stereo not drawn) gave G9a block inconclusive, BAZ2B inh 45µM*, Sfp PPTase inh 25% and L3MBTL1 block 5%.
